From PubChem BioAssay AID1259343 (VanderVen Lab, College of Veterinary Medicine, Cornell …, 2017)
In all, about 6,200 compounds went through this assay and about 2,900 (47%) were called active. Cut-off read from the data, not from the text of the source: active = inhibition above about 50%; inactive = the rest. The set was probably picked from earlier hits. This is one part of the list.

assay: Mycobacterium tuberculosis growth inhibition, primary screen (AID 1259343); conditions: inhibition: at 10 µM, active compounds read high; outcome: 10 uM

Row | SMILES | inhibition
1 | Cc1oc(C)c(C(=O)NC2(c3ccccc3)CCC2)c1Br | 20.5% (inactive)
2 | COc1ccc(NC(=O)C2Cc3ccc(C)cc3S2)cc1 (stereo not given) | 21.4% (inactive)
3 | O=C(COc1c(F)c(F)cc(F)c1F)c1ccc[nH]1 | 65.2% (active)
4 | Cc1ccc(S(=O)(=O)NCCc2sc(-c3ccc(Cl)cc3)nc2C)s1 | 76.3% (active)
5 | COc1ccc(OCCOc2ccc(C)cc2)cc1 | inactive
6 | CCc1cc2c(N3CCCCC3)ncnc2s1 | 46.7% (inactive)
7 | c1ccc(-c2noc(N3CCCCC3)c2CNCc2ccc3c(c2)OCO3)cc1 | 83.5% (active)
8 | CC(NCc1ccco1)c1nnc(-c2ccc(F)cc2)o1 (stereo not given) | 25.6% (inactive)
9 | O=C(CN1CCCC1=O)Nc1ccc(C23CC4CC(CC(C4)C2)C3)cc1 | 81.6% (active)
10 | O=C(Nc1ccccc1)c1cc(C2CCCN(C(=O)C/C=C/c3ccccc3)C2)on1 (stereo not given) | 43% (inactive)
11 | Cc1ccc(CSc2nc(CC(=O)NCc3ccccc3)cs2)cc1 | 62.1% (active)
12 | N#Cc1c(-c2ccc(Br)cc2)csc1N1CCCCC1 | 38.9% (inactive)
13 | CCCc1cc(=O)[nH]c(-n2nc(C)cc2NC(=O)C2CC2)n1 | 101% (active)
14 | O=c1c2ccccc2oc2nc(C3CCCCC3)n(Cc3ccccc3)c(=O)c12 | -13.4% (inactive)
15 | CCCCCCCCON1C(=O)C2C3C=CC(O3)C2C1=O (stereo not given) | 8.42% (inactive)
16 | CC1CCc2nc(C(C#N)=Cc3cccs3)sc2C1 (stereo not given) | -38.8% (inactive)
17 | Cc1ccc(-n2c(Cl)c(Cl)nc(Cl)c2=O)cc1 | 102% (active)
18 | CCCc1nc(CN(C)c2nc(C)nc3sccc23)no1 | 14.1% (inactive)
19 | COC(=O)CCc1nnc(NS(=O)(=O)c2ccc(C)c(C)c2)s1 | 48.8% (inactive)
20 | CC(Cc1ccccc1F)NCc1noc(-c2ccc3c(c2)OCO3)n1 (stereo not given) | 59.5% (active)
21 | CCCc1cc(=O)[nH]c(-n2nc(C)cc2NC(=O)Cc2cccs2)n1 | -25.1% (inactive)
22 | CC(C)(CC(=O)O)CC(=O)N1CCC2(CC1)OCc1cc(-c3ccc(C(F)(F)F)cc3)ccc1O2 | 58% (active)
23 | Cc1ccc(OCC(=O)NC2CCCC(C)C2C)cc1 (stereo not given) | 60% (active)
24 | COc1cc(-c2ccc(=O)n(Cc3ccccc3C)n2)cc(OC)c1OC | inactive
25 | CCc1cc(=O)[nH]c(-n2nc(C)cc2NC(=O)C(C)C)n1 | 101% (active)

Row | SMILES | inhibition
26 | c1ccc(Sc2c(-c3ccccc3)nc3ncccn23)cc1 | inactive
27 | O=C(C1CCCC1)N1CCc2c([nH]c3ccccc23)C1c1cc(F)ccc1F (stereo not given) | 24.3% (inactive)
28 | Cc1oc(-n2cccc2)c(C#N)c1C(=O)OCc1cc(=O)n2c(C)csc2n1 | -7.14% (inactive)
29 | N#Cc1c(NC(=O)c2ccco2)sc2c1CCCCC2 | -3.03% (inactive)
30 | O=C(NCCCc1ccccc1)c1cc(=O)c(OCc2ccccc2)co1 | 99.7% (active)
31 | CCN1CCc2c(sc(NC(=O)C(C)(C)C)c2-c2nc3ccccc3s2)C1 | 100% (active)
32 | O=S(=O)(NC1CCCCCC1)c1ccc(Cl)cc1 | 76.5% (active)
33 | O[N+]1=CC=CCC1=S.On1ccccc1=S.[Zn] | 102% (active)
34 | N#Cc1cccc(CN2CCN3C(C(=O)NCCCc4ccccc4)=COC3=NC2=O)c1 | 89.4% (active)
35 | Ic1ccc(OCCCn2cnc3ccccc32)cc1 | 70.5% (active)
36 | CCc1ccc(CNC(=O)c2cc(C)sc2C)s1 | 54.8% (active)
37 | CC1(C)CN=c2s/c(=C\c3ccc(Cl)cc3)c(=O)n2C1 | 31.2% (inactive)
38 | CC(C)(C)c1cc2nc(C(=O)O)cc(-c3ccccc3Cl)n2n1 | 58.8% (active)
39 | CCC(C)c1ccc(Nc2nc(C)c(C)s2)cc1 (stereo not given) | 41.7% (inactive)
40 | Cc1[nH]c2ccccc2c1N=Nc1ccc(F)cc1 | 11.2% (inactive)
41 | CN(C)CC[C@H](c1ccc(Cl)cc1)c1ccccn1 | 35.8% (inactive)
42 | Cc1nc2ccc(I)cn2c1C=NNc1ccc2ccccc2c1 | 60.2% (active)
43 | CCCCCCCC1C(C#N)=C(N)SC(N)=C1C#N | 93.5% (active)
44 | Cc1ccc(C)c(COc2cccn3c(CCNC(=O)COCc4ccccc4)cnc23)c1 | 33.6% (inactive)
45 | CCCCCOc1ncnc2c1sc1nc3c(cc12)COC(C)(C)C3 | 51% (active)
46 | Cc1cnc(C)c(N2CCN(Cc3cc(C#CCO)cs3)CC2)n1 | 39% (inactive)
47 | Fc1ccc(-c2nnn(CCCc3n[nH]c(Cc4ccccc4)n3)n2)cc1 | 37.6% (inactive)
48 | O=C(CCC(F)(F)F)N1CCC(CO)(CCc2ccccc2)CC1 | 25.8% (inactive)
49 | O=C(c1ccc(-c2ccc(O)cc2)nc1)N1CCC(CCc2ccccc2)CC1 | 83.7% (active)
50 | CCN(CC(=O)Nc1c(Cl)cccc1Cl)C(=O)CCn1c(=O)oc2cc(Cl)ccc21 | -5.97% (inactive)

Row | SMILES | inhibition
51 | COC(=O)COc1ccc2c(=O)c(Oc3ccc(OC)cc3)coc2c1 | 8.04% (inactive)
52 | COc1ccc(S(=O)(=O)Oc2cccc(CNCc3ccc(F)cc3)c2)cc1 | 30.6% (inactive)
53 | CCc1sc(-c2nnc(CSc3nnc(-c4ccco4)o3)o2)cc1C | -15.2% (inactive)
54 | CC1NC(=S)N(CCc2nc(C(C)(C)C)cs2)C1=O (stereo not given) | 12.2% (inactive)
55 | Cc1ccc(-c2cc(C(F)(F)C(F)F)[nH]n2)cc1 | 86.5% (active)
56 | Cn1c(=NN=C2CC3CC=CC23)sc2ccccc21 (stereo not given) | 102% (active)
57 | O=S(=O)(NCCCCOc1ccc(Cl)cc1)c1cccc(F)c1 | 88.5% (active)
58 | O=C(CCC(=O)c1ccc(-c2ccccc2)cc1)NC1=NCCS1 | 33.8% (inactive)
59 | C=CCc1ccccc1OCCn1cnc2ccccc21 | 57% (active)
60 | Brc1ccc2nc(NCc3ccccn3)nc(-c3ccccc3)c2c1 | 1.6% (inactive)
61 | Cc1cccc2c3c(ccc12)C1=C(C(=O)C3=O)C(C)CO1 (stereo not given) | 82.3% (active)
62 | C(=NNC1=Nc2cccc3cccc1c23)c1ccccc1 | 15.1% (inactive)
63 | CC1CCC(C(C)C)c2[nH]nc(-c3ccccc3O)c21 (stereo not given) | 4.33% (inactive)
64 | O=c1c(Oc2ccccc2)coc2cc(O)ccc12 | 88.5% (active)
65 | O=C(CCC(F)(F)F)N1CCCC(CCc2ccc(F)cc2F)C1 (stereo not given) | 66% (active)
66 | Cc1c(C2CCN(CCc3ccccc3)CC2)noc1-c1ccc(Cl)cc1 | 88.1% (active)
67 | O=C(CN1CCCC1c1ccccc1)Nc1cc(F)cc(F)c1 (stereo not given) | 2.2% (inactive)
68 | CCS(=O)(=O)N1CCc2cc(-c3csc(-c4ccc(O)cc4)n3)ccc21 | 11.5% (inactive)
69 | O=C(CCOc1ccccc1)NC12CC3CC(CC(C3)C1)C2 | 87.8% (active)
70 | Cc1cc(=O)[nH]c(-n2nc(C3CC3)cc2NC(=O)COc2ccc(Cl)cc2Cl)n1 | 100% (active)
71 | Clc1ccc(-c2cnnc(N3CCC(c4ccncc4)CC3)n2)cc1 | 21.9% (inactive)
72 | Clc1ccc(CSc2ncccn2)cc1 | 55.1% (active)
73 | FC(F)(F)c1ccnn1-c1nc(-c2ccc(Br)cc2)cs1 | 16.4% (inactive)
74 | N#CC(=Cc1ccncc1)c1nnc2n1CCCCC2 | -11% (inactive)
75 | CC(=O)Nc1ccc(Sc2nc(C)cc(C)c2C#N)cc1 | -11.9% (inactive)

Row | SMILES | inhibition
76 | CC(NC(=O)CCl)c1cc2ccccc2o1 (stereo not given) | 58.8% (active)
77 | CCOc1cc(C=Nn2c(C)csc2=NC(C)C)ccc1O | 18.4% (inactive)
78 | COC(=O)c1ccc(CN(Cc2ccc(C)o2)C2CC2)o1 | 66.2% (active)
79 | CCOc1ccc(OCCCOc2ccccc2OC)cc1 | 9.51% (inactive)
80 | COc1cccc(C(=O)Nc2ccc(S(=O)(=O)C(F)F)cc2)c1 | -1.65% (inactive)
81 | S=c1nc[nH]c2nc[nH]c12 | 49.3% (inactive)
82 | OCC1(CCCc2ccccc2)CCN(Cc2cc(Cl)ccc2O)CC1 | 38.5% (inactive)
83 | O=C1NC(=S)C(=Cc2ccc(-c3nc4ccccc4s3)o2)S1 | 77.4% (active)
84 | CC(C)Cc1ccc(C(C)NC(=O)Cn2ccsc2=O)cc1 (stereo not given) | 92.5% (active)
85 | COc1ccc(CC(=O)N(CC(=O)N2CCc3sccc3C2c2ccc(Cl)cc2Cl)Cc2ccc(F)cc2)cc1 (stereo not given) | 3.26% (inactive)
86 | CCOc1ccc(OCCOc2ccccc2[N+](=O)[O-])cc1 | 97.3% (active)
87 | O=c1oc(-c2ccco2)nc2ccc(Br)cc12 | 41.6% (inactive)
88 | Cc1ccccc1C(c1ncccc1C)N(C)C(=O)C1CCN(CCCOc2ccc(F)cc2)CC1 (stereo not given) | 60.1% (active)
89 | N#Cc1ccc(OS(=O)(=O)c2cccc(F)c2)cc1 | 92.1% (active)
90 | NC(=S)COc1ccc(F)cc1 | 77.8% (active)
91 | COc1cccc(-c2cnnc(N3CCC(OCc4ccccc4)CC3)n2)c1 | 30.1% (inactive)
92 | CN(c1ccccc1)c1nc2ccsc2c(=O)s1 | 58.2% (active)
93 | Cc1cccc(NC(C)c2nnc(-c3cccs3)o2)c1C (stereo not given) | 61.2% (active)
94 | COc1ccccc1-c1nnc(SCC(=O)c2ccc3c(c2)OCO3)o1 | -33.1% (inactive)
95 | CC(C)NC(=O)CC1(C(=O)Nc2ccc(-c3ccccc3)cc2)CCCC1 | 91.1% (active)
96 | O=C(Nc1ncc(SCCN2CCCC2)s1)[C@]1(c2ccc(S(=O)(=O)C3CC3)cc2)C[C@H]1C1CCCCC1 | 17.1% (inactive)
97 | CC1Cc2cc(-c3cc(CO)no3)ccc2O1 (stereo not given) | -11.9% (inactive)
98 | Fc1ccc(NN=Cc2ccc3c(c2)OCCO3)c(F)c1 | 37% (inactive)
99 | CC(C)(C)c1nnc2sc(SCC(=O)NCC3CCCCC3)nn2c1=O | 73.1% (active)
100 | CCOc1ccc(-c2nc(CN3N=NC4C(=O)N(c5ccc(C)c(Cl)c5)C(=O)C43)c(C)o2)cc1 (stereo not given) | 20.2% (inactive)
